In PubChem BioAssay (NCATS):
Records with an inconclusive call do not appear. The source made the active and inactive calls. Unless noted, calls follow the shape of the dose curve; as a rule, active = well fitted cell-killing curve with a large enough effect; inconclusive = small, poorly fitted or top-dose-only effect; inactive = flat fitted curve, though single readings scatter.

How the values were obtained:
[1] = Cell Viability - LYMP2-025 (AID 976);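 also: series mostly up to about 92 µM; plate controls were DMSO only for no effect and tetraoctylammonium bromide control for full effect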
Outline: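 Cytotoxicity read as loss of intracellular ATP (luciferase luminescence) after 24 h compound treatment at 37 C. Uses LYMP2-025 lymphoblastoid cells in 1536-well format; Hill-equation modelling gives AC50; tetraoctylammonium bromide as positive control.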

[2] = Cell Viability - LYMP2-002 (AID 977);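 also: series mostly up to about 92 µM; plate controls were DMSO only for no effect and 92 µM tetraoctylammonium bromide for full effect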
Outline: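 In this qHTS viability screen, 2500 human lymphoblastoid cells per well receive compound for 24 hr at 37 C, and luciferase-based ATP luminescence gives the viability signal. Tetraoctylammonium bromide serves as positive control.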

[3] = Cell Viability - LYMP2-006 (AID 978); also: series mostly up to about 92 µM; % is scaled to controls: 0 for no effect and ±100 for the full control effect; nearly all actives have a fitted effect of over 60% in size
Outline: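 Human lymphoblastoid cells (LYMP2-006), 2500/well in complete medium, were treated with compound for 24 hr at 37 C. Cellular ATP was read by CellTiter-Glo luminescence after 30 min, and AC50 values came from Hill-equation fits of concentration-response data.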

[4] = Cell Viability - LYMP2-007 (AID 979);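 also: cells exposed to compound for 24 h before reading; 0% = DMSO only and the negative end = 92 µM tetraoctylammonium bromide; nearly all actives have a fitted effect of over 60% in size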
Outline: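 AC50 values come from Hill-equation fits of luminescent intracellular ATP (CellTiter-Glo, 30 min, room temperature) following 24 h compound exposure at 37 C. Cells: LYMP2-007 lymphoblastoid line, 2500 per well, in complete culture medium.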

[5] = Cell Viability - LYMP2-008 (AID 980); also: % is scaled to controls: 0 for no effect and ±100 for the full control effect; nearly all actives have a fitted effect of over 60% in size
Outline: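 Cytotoxicity determined from ATP-dependent luciferase luminescence (CellTiter-Glo) following 24 h compound exposure of human lymphoblastoid LYMP2-008 cells at 37 C. Concentration-response data fitted to the Hill equation to give AC50.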

[6] = Cell Viability - LYMP2-012 (AID 982);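 also: cellular ATP by luciferase luminescence where a drop means cytotoxicity; cells exposed to compound for one day before reading; 0% = DMSO only and full loss = 92 µM tetraoctylammonium bromide; nearly all actives have a fitted effect of over 55% in size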
[7] = Cell Viability - LYMP2-016 (AID 984); also: % is scaled to controls: 0 for no effect and ±100 for the full control effect; nearly all actives have a fitted effect of over 55% in size
Outline: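 Human lymphoblastoid LYMP2-016 cells, 2500 per well, treated with compounds for 24 h at 37 C. Viability read as intracellular ATP by CellTiter-Glo luminescence after 30 min at room temperature; AC50 from Hill fits of concentration-response.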

[8] = Cell Viability - LYMP2-018 (AID 985);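 also: plate controls were DMSO only for no effect and tetraoctylammonium bromide at 92 µM for full effect; nearly all actives have a fitted effect of over 50% in size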
Outline: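 Viability read as CellTiter-Glo luminescence (cellular ATP) after 24 hr compound exposure at 37 C of 2500 LYMP2-018 lymphoblastoid cells/well, pre-plated 5 hr. Hill-equation modelling gave AC50.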

[9] = Cell Viability - LYMP2-020 (AID 986);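 also: series mostly up to about 92 µM; plate controls were DMSO only for no effect and tetraoctylammonium bromide at 92 µM for full effect; nearly all actives have a fitted effect of over 55% in size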
Outline: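 Cytotoxicity in qHTS format: luminescent ATP readout from CellTiter-Glo after 24 h compound exposure at 37 C in complete medium. LYMP2-020 lymphoblastoid cells were seeded at 2500/well; concentration-response data fitted to the Hill equation for AC50.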

[10] = Cell Viability - LYMP2-022 (AID 987);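 also: 0% = DMSO alone and full effect = tetraoctylammonium bromide at 92 µM; nearly all actives have a fitted effect of over 55% in size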
Outline: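 Cytotoxicity read as decreased cellular ATP (CellTiter-Glo luminescence, 30 min room temperature) after 24 hours compound exposure of 2500 lymphoblastoid LYMP2-022 cells/well at 37 C. Concentration-response data fitted with standard Hill equation for AC50.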

[11] = Cell Viability - LYMP2-024 (AID 988);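 also: plate controls were DMSO only for no effect and 92 µM tetraoctylammonium bromide for full effect; nearly all actives have a fitted effect of over 60% in size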
Outline: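 Cytotoxicity was taken as a decrease in ATP (CellTiter-Glo luminescence) after 24 hr compound exposure at 37 C of LYMP2-024 lymphoblastoid cells, 2500 cells/well. Concentration-response data were fitted to the Hill equation to give AC50.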

[12] = Cell Viability - LYMP2-026 (AID 989); also: % is scaled to controls: 0 for no effect and ±100 for the full control effect; nearly all actives have a fitted effect of over 50% in size
Outline: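 Cytotoxicity read as ATP-dependent luminescence (CellTiter-Glo, 30 min room temperature) after 24 h compound treatment at 37 C. LYMP2-026 lymphoblastoid line seeded at 2500 cells/well; AC50 derived by standard Hill equation.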

[13] = Cell Viability - LYMP1-002 - Assay at 24 hr (AID 993); also: % is scaled to controls: 0 for no effect and ±100 for the full control effect
Outline: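 qHTS cytotoxicity at 24 h: CellTiter-Glo ATP luminescence in lymphoblastoid line LYMP1-002 incubated with compound at 37 °C. Concentration-response modeled with the Hill equation for AC50; tetraoctylammonium bromide served as positive control.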

[14] = Cell Viability - LYMP1-002 - Assay at 40 hr (AID 994)
Outline: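 Cytotoxicity was read as loss of cellular ATP (CellTiter-Glo luminescence) after 40 hr compound exposure at 37 C of 2500 LYMP1-002 lymphoblastoid cells per well. Concentration-response data were fitted with the standard Hill equation to give AC50.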

[15] = qHTS Assay for Identification of Small Molecule Inducers of Hypoxia Response (AID 2120; active = well fitted curve in the direction sought with a large enough effect in the signal ratio, with a control signal flat, not every such curve was filed as active; the % refers to the signal ratio; also: 0% is about no effect)
Outline: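 Reporter induction read as the CCF4 blue/green (460nm/530nm) emission ratio after 2.5 h dye loading at room temperature. ME-180 HRE-beta-lactamase cells received titrated compounds for 17 h at 37 degrees Celsius; AC50 values derived.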

[16] = molecular target: Estrogen receptor (Homo sapiens) (UniProt P03372); assay: qHTS assay for small molecule antagonists of estrogen receptor alpha signaling (AID 588513; active = well fitted curve in the direction sought with a large enough effect in the signal ratio, with a control signal flat, not every such curve was filed as active; the % refers to the signal ratio; also: % is scaled to controls: 0 for no effect and ±100 for the full control effect)
Chain of Estrogen receptor (Homo sapiens) (P03372 whole entry, looked up): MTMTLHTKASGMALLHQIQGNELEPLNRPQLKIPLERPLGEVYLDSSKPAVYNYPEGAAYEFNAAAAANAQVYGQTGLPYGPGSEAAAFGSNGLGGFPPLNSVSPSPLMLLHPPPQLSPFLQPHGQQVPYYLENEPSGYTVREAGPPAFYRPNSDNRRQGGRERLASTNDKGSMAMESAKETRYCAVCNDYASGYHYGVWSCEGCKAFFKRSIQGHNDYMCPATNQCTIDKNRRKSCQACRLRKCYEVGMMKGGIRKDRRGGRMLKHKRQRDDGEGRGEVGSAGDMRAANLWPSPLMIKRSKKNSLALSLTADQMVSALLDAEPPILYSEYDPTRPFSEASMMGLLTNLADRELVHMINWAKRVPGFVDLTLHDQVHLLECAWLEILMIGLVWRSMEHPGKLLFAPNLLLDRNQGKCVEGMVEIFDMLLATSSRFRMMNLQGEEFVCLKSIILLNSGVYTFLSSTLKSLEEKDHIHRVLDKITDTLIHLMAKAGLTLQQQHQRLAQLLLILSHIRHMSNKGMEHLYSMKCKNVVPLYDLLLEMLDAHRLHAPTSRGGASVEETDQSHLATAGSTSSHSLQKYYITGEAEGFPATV
Outline: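 ER-alpha-UAS-bla GripTite HEK 293 cells in 2% charcoal/dextran-treated FBS medium; compounds titrated (1:2, duplicate), then stimulated with 0.5 nM 17-beta-estradiol for 18 h at 37C. CCF4 beta-lactamase fluorescence; Hill-fit IC50 and efficacy.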

[17] = Cell Viability - LYMP2-014 (AID 983);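 also: series mostly up to about 92 µM; plate controls were DMSO only for no effect and 92 µM tetraoctylammonium bromide for full effect; nearly all actives have a fitted effect of over 50% in size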
Outline: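 Intracellular ATP loss, read by luciferase luminescence, measures acute cytotoxicity after 24 h compound exposure of lymphoblastoid LYMP2-014 cells (2500/well, 37 C). Concentration-response data fitted to the Hill equation for AC50.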

[18] = Cell Viability - LYMP2-010 (AID 981)
Outline: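 CellTiter-Glo ATP luminescence measured cytotoxicity after 24 h compound exposure at 37 C. LYMP2-010 cells were seeded at 2500/well, with tetraoctylammonium bromide as control; concentration-response curves gave AC50 values by the Hill equation.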

[19] = molecular target: Androgen receptor (Homo sapiens) (UniProt P10275); assay: qHTS assay for small molecule agonists of androgen receptor signaling (AID 588515; active = well fitted curve in the direction sought with a large enough effect in the signal ratio, with a control signal flat; the % refers to the signal ratio; also: % is scaled to controls: 0 for no effect and ±100 for the full control effect); settings: AR-UAS-bla HEK293, beta-lactamase ratio, agonist 16 h; stronger effect = higher value
Chain of Androgen receptor (Homo sapiens) (P10275 whole entry, looked up): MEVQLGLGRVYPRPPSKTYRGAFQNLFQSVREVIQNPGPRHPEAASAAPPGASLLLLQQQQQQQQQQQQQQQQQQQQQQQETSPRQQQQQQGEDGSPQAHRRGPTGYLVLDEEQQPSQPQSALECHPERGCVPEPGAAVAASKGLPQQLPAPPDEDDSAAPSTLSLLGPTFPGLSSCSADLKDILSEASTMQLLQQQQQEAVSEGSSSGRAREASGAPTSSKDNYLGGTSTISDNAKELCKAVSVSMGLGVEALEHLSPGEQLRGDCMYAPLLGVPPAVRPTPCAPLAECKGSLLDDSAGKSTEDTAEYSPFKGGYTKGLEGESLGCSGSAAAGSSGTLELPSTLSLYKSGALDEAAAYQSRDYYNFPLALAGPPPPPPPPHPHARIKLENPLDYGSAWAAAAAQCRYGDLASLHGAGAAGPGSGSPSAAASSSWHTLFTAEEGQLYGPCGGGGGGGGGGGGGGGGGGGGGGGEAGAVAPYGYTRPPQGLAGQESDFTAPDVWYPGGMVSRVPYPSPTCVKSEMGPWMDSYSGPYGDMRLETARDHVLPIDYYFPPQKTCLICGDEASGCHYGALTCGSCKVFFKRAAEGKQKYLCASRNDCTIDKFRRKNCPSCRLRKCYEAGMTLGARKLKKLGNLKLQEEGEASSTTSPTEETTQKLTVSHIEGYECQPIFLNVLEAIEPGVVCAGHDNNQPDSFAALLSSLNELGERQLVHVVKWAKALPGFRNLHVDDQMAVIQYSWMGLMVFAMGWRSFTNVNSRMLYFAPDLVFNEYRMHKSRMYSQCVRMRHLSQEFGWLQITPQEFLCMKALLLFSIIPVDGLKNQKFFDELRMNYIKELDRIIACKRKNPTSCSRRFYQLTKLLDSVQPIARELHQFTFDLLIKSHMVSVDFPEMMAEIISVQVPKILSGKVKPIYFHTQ
Outline: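 Stimulation of an AR-responsive β-lactamase reporter in GripTite HEK293 cells was measured after 16 h compound exposure at 37 °C, via CCF4 fluorescence after 2 h RT. EC50 from Hill fits, normalized to R1881 at 30 nM.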

[20] = molecular target: Estrogen receptor (Homo sapiens) (UniProt P03372); assay: qHTS assay for small molecule agonists of estrogen receptor alpha signaling (AID 588514; calls by dose curve;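 also: 0% = vehicle only and 100% = reference agonist; nearly all actives have a fitted effect of over 70% in size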)
Outline: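 EC50 and efficacy came from Hill fits of beta-lactamase reporter signal (CCF4 dye, 2 h at room temperature) scaled between DMSO and 20 nM 17-beta-estradiol. Agonist mode: HEK293 ER-alpha-UAS-bla cells in charcoal/dextran-stripped serum medium, 18 h compound exposure at 37 C.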

FB(F)F
inactive: Potency [1] | Potency [2] | Potency [3] | Potency [4] | Potency [5] | Potency [6] | Potency [7] | Potency [8] | Potency [9] | Potency [10] | Potency [11] | outcome [12] | Potency [13] | Potency [14] | outcome [15] | outcome [16]

CCC=O
inactive: Potency [1] | Potency [2] | Potency [3] | Potency [4] | Potency [5] | Potency [6] | Potency [17] | Potency [7] | Potency [8] | Potency [9] | Potency [10] | Potency [11] | Potency [14] | outcome [15] | outcome [16]

Cc1cccc2sc(N)nc12
inactive: Potency [2] | Potency [3] | Potency [4] | Potency [5] | Potency [18] | Potency [17] | Potency [7] | Potency [8] | Potency [9] | Potency [10] | Potency [11] | outcome [12] | Potency [13] | Potency [14] | outcome [15] | outcome [16]

Nc1ccc(Cl)cc1[N+](=O)[O-]
inactive: Potency [1] | Potency [2] | Potency [3] | Potency [4] | Potency [5] | Potency [6] | Potency [17] | Potency [7] | Potency [8] | Potency [9] | Potency [10] | Potency [11] | outcome [12] | Potency [13] | Potency [14] | outcome [15] | outcome [16] | activation [19] 7.43%

Cc1ccccc1C#N
inactive: Potency [1] | Potency [2] | Potency [3] | Potency [4] | Potency [5] | Potency [18] | Potency [6] | Potency [17] | Potency [7] | Potency [8] | Potency [9] | Potency [10] | outcome [12] | Potency [14] | outcome [15] | outcome [16]

Cc1cccc(C(=O)O)c1[N+](=O)[O-]
inactive: Potency [1] | Potency [2] | Potency [3] | Potency [4] | Potency [5] | Potency [18] | Potency [6] | Potency [17] | Potency [8] | Potency [9] | Potency [10] | outcome [12] | Potency [13] | Potency [14] | outcome [15] | outcome [16]

C=C(C)C(N)=O
inactive: Potency [1] | Potency [2] | Potency [3] | Potency [4] | Potency [5] | Potency [18] | Potency [6] | Potency [7] | Potency [8] | Potency [9] | Potency [10] | Potency [11] | outcome [12] | Potency [13] | Potency [14] | outcome [15] | outcome [16]

CCCCC(CC)COC(=O)CCCCC(=O)OCC(CC)CCCC (stereo not drawn)
inactive: Potency [1] | Potency [2] | Potency [3] | Potency [4] | Potency [5] | Potency [18] | Potency [6] | Potency [17] | Potency [7] | Potency [8] | Potency [9] | Potency [10] | outcome [12] | Potency [13] | Potency [14] | outcome [15] | outcome [16]

CCC(C)(C)C
inactive: Potency [1] | Potency [2] | Potency [3] | Potency [4] | Potency [5] | Potency [18] | Potency [6] | Potency [17] | Potency [7] | Potency [8] | Potency [9] | Potency [10] | Potency [11] | outcome [12] | Potency [13] | Potency [14] | outcome [15] | outcome [16]

Cc1ccc2nc(-c3ccc(N)cc3)sc2c1S(=O)(=O)O
inactive: Potency [1] | Potency [2] | Potency [4] | Potency [5] | Potency [18] | Potency [6] | Potency [17] | Potency [7] | Potency [8] | Potency [9] | Potency [10] | Potency [11] | outcome [12] | Potency [13] | Potency [14] | outcome [15] | outcome [16]

O=c1[nH][nH]c(=O)c2cc([N+](=O)[O-])ccc12
inactive: Potency [1] | Potency [2] | Potency [3] | Potency [4] | Potency [5] | Potency [18] | Potency [6] | Potency [17] | Potency [7] | Potency [8] | Potency [9] | Potency [10] | Potency [11] | outcome [12] | Potency [13] | Potency [14] | outcome [15] | outcome [16]

CCC(C)(C)C(=O)O
inactive: Potency [2] | Potency [3] | Potency [4] | Potency [5] | Potency [18] | Potency [6] | Potency [17] | Potency [8] | Potency [9] | Potency [10] | Potency [11] | outcome [12] | Potency [13] | Potency [14] | outcome [15] | outcome [16] | activation [19] -5.44%

Cc1cc(C(=O)O)ccc1[N+](=O)[O-]
inactive: Potency [1] | Potency [2] | Potency [3] | Potency [4] | Potency [5] | Potency [18] | Potency [6] | Potency [17] | Potency [7] | Potency [8] | Potency [9] | Potency [10] | Potency [11] | Potency [13] | Potency [14] | outcome [15] | outcome [16]

CC(C)c1ccccc1
inactive: Potency [2] | Potency [3] | Potency [4] | Potency [5] | Potency [18] | Potency [6] | Potency [17] | Potency [7] | Potency [8] | Potency [9] | Potency [10] | Potency [11] | outcome [12] | Potency [13] | Potency [14] | outcome [15] | Potency [20] | activation [19] -0.119%

Cc1cc(C)c(N)cc1C
inactive: Potency [1] | Potency [2] | Potency [3] | Potency [4] | Potency [5] | Potency [18] | Potency [6] | Potency [7] | Potency [9] | Potency [10] | outcome [12] | Potency [13] | Potency [14] | outcome [15] | outcome [16]

CNC(=O)N(c1ccccc1)c1ccccc1
inactive: Potency [2] | Potency [3] | Potency [4] | Potency [5] | Potency [18] | Potency [6] | Potency [17] | Potency [7] | Potency [9] | Potency [10] | Potency [11] | outcome [12] | Potency [13] | Potency [14] | outcome [15] | outcome [16] | activation [19] -11.4%
